Values joined by “and” are separate entries in the source; they are usually repeats but may differ in a detail not shown here. Identical values can stand only once. In all, about 5,500 compounds went through this assay and about 2,000 (36%) were called active. Another 18% or so got no clear call; they are omitted. No stated cut-off is given here; in the data, active means normalized growth mostly below about 0.91 (no sharp cut-off); inconclusive means no clear call, values can overlap the other calls; inactive means mostly above about 0.92. The list shows a part of the results.
Assay: chemical genetic growth profiling, strain panel (AID 1159580);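 further: tested at 20 µM; growth read once vehicle control cultures reached saturation at 30 °C; 1 = growth at the plate median or of vehicle wells; lower values mean less growth of the strain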
Conditions: S. cerevisiae deletion strains, growth OD

Measured: normalized growth

Oc1c(I)cc(I)c2cccnc12
active: locus YAL013W, strain DEP1, active compounds read low 0.071 | locus YAL021C, strain ccr4, active compounds read low 0.091 | locus YAL026C, strain drs2, active compounds read low 0.0859 | locus YAL030W, strain snc1, active compounds read low 0.0764 | locus YBL061C, strain skt5, active compounds read low 0.0816 | locus YBR009C, strain hhf1, active compounds read low 0.0997 | locus YBR021W, strain FUR4, active compounds read low 0.129 | locus YBR023C, strain chs3, active compounds read low 0.077 | locus YBR171W, strain sec66, active compounds read low 0.114 | locus YBR229C, strain ROT2, active compounds read low 0.0677 | locus YBR231C, strain swc5, active compounds read low 0.0701 | locus YBR279W, strain paf1, active compounds read low 0.0764 | locus YCL011C, strain gbp2, active compounds read low 0.135 | locus YCL016C, strain dcc1, active compounds read low 0.0819 | locus YCL029C, strain bik1, active compounds read low 0.101 | locus YCL061C, strain MRC1, active compounds read low 0.0902 | locus YCL069W, strain vba3, active compounds read low 0.0885 | locus YCR088W, strain abp1, active compounds read low 0.0854 | locus YDL005C, strain med2, active compounds read low 0.104 | locus YDL035C, strain GPR1, active compounds read low 0.067 | locus YDL040C, strain nat1, active compounds read low 0.073 | locus YDL074C, strain BRE1, active compounds read low 0.104 | locus YDL101C, strain DUN1, active compounds read low 0.084 | locus YDL185W, strain tfp1, active compounds read low 0.0824 | locus YDL192W, strain arf1, active compounds read low 0.103 | locus YDR001C, strain nth1, active compounds read low 0.0844 | locus YDR069C, strain doa4, active compounds read low 0.0819 | locus YDR101C, strain arx1, active compounds read low 0.0994 | locus YDR137W, strain rgp1, active compounds read low 0.0996 | locus YDR150W, strain NUM1, active compounds read low 0.078 | locus YDR159W, strain sac3, active compounds read low 0.107 | locus YDR162C, strain NBP2, active compounds read low 0.0632 | locus YDR195W, strain ref2 0.337 | locus YDR297W, strain sur2, active compounds read low 0.0803 | locus YDR318W, strain mcm21, active compounds read low 0.101 | locus YDR334W, strain swr1, active compounds read low 0.0842 | locus YDR335W, strain msn5, active compounds read low 0.0856 | locus YDR388W, active compounds read low 0.0882 | locus YDR392W, strain spt3, active compounds read low 0.13 | locus YDR502C, strain sam2, active compounds read low 0.106 | locus YEL003W, strain gim4, active compounds read low 0.127 | locus YEL037C, strain rad23, active compounds read low 0.0807 | locus YEL061C, strain CIN8 (second series), active compounds read low 0.0847 | locus YEL061C, strain CIN8, active compounds read low 0.073 | locus YER015W, strain faa2, active compounds read low 0.0857 | locus YER016W, strain bim1, active compounds read low 0.0805 | locus YER110C, active compounds read low 0.115 | locus YER111C, strain swi4, active compounds read low 0.103 | locus YER155C, strain BEM2 (second series), active compounds read low 0.126 | locus YER155C, strain BEM2, active compounds read low 0.0881 | locus YER167W, strain BCK2, active compounds read low 0.0711 | locus YFR010W, strain ubp6, active compounds read low 0.0943 | locus YGL078C, strain dbp3, active compounds read low 0.258 | locus YGL086W, strain mad1, active compounds read low 0.0789 | locus YGL167C, strain pmr1, active compounds read low 0.0938 | locus YGL173C, strain kem1, active compounds read low 0.0913 | locus YGL227W, strain vid30, active compounds read low 0.0911 | locus YGL240W, strain doc1, active compounds read low 0.106 | locus YGL248W, strain PDE1, active compounds read low 0.0617 | locus YGL253W, strain hxk2, active compounds read low 0.0781 | locus YGR078C, strain PAC10, active compounds read low 0.0681 | locus YGR135W, strain pre9, active compounds read low 0.102 | locus YGR252W, strain gcn5, active compounds read low 0.308 | locus YHR013C, strain ard1, active compounds read low 0.141 | locus YHR027C, strain rpn1, active compounds read low 0.0845 | locus YHR030C, strain SLT2, active compounds read low 0.0746 and 0.163 | locus YHR079C, strain IRE1 (second series), active compounds read low 0.0873 | locus YHR079C, strain IRE1, active compounds read low 0.135 | locus YHR094C, strain hxt1, active compounds read low 0.0952 | locus YHR129C, strain ARP1, active compounds read low 0.0776 | locus YHR142W, strain chs7, active compounds read low 0.103 | locus YHR200W, strain rpn10, active compounds read low 0.2 | locus YIL066C, strain RNR3, active compounds read low 0.0647 | locus YIL073C, strain SPO22, active compounds read low 0.136 | locus YIL125W, strain kgd1, active compounds read low 0.174 | locus YIR030C, strain dcg1, active compounds read low 0.095 | locus YJL092W, strain hpr5, active compounds read low 0.0768 | locus YJL095W, strain BCK1 (second series), active compounds read low 0.0748 | locus YJL095W, strain BCK1, active compounds read low 0.081 and 0.123 | locus YJL115W, strain asf1, active compounds read low 0.102 | locus YJL129C, strain trk1, active compounds read low 0.148 | locus YJL134W, strain LCB3, active compounds read low 0.0694 | locus YJL154C, strain vps35, active compounds read low 0.0817 | locus YJL164C, strain tpk1, active compounds read low 0.0873 | locus YJL166W, strain qcr8, active compounds read low 0.0859 | locus YJL168C, strain set2, active compounds read low 0.0922 | locus YJL187C, strain SWE1 (second series), active compounds read low 0.064
